Test results: PubChem BioAssay AID1159580 (chemical genetic matrix, 2015)
Values joined by “and” are separate entries in the source; they are usually repeats but may differ in a detail not shown here. Equal entries are not always repeated. About 2,000 (36%) of roughly 5,500 compounds were called active. About 18% were inconclusive and are not listed. Rule as the data show it: active = normalized growth mostly below about 0.91 (no sharp cut-off); inconclusive = no clear call, values can overlap the other calls; inactive = mostly above about 0.92. This is one part of the list.

Assay: chemical genetic growth profiling, strain panel (AID 1159580);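 also: tested at 20 µM; growth read once vehicle control cultures reached saturation at 30 °C; 1 = growth at the plate median or of vehicle wells; lower values mean less growth of the strain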
Details: S. cerevisiae deletion strains, growth OD

Measured: normalized growth

CC[C@@]1(O)C(=O)OCc2c1cc1n(c2=O)Cc2cc3ccccc3nc2-1
0.94 (inactive) and 0.843 (active): locus YHR030C, strain SLT2, stronger effect = lower value
active: locus YAL013W, strain DEP1, stronger effect = lower value 0.829 | locus YAL021C, strain ccr4, stronger effect = lower value 0.327 | locus YAL026C, strain drs2, stronger effect = lower value 0.626 | locus YAL030W, strain snc1, stronger effect = lower value 0.813 | locus YBL061C, strain skt5, stronger effect = lower value 0.859 | locus YBR009C, strain hhf1, stronger effect = lower value 0.681 | locus YBR023C, strain chs3, stronger effect = lower value 0.803 | locus YBR231C, strain swc5, stronger effect = lower value 0.696 | locus YCL011C, strain gbp2, stronger effect = lower value 0.577 | locus YCL016C, strain dcc1, stronger effect = lower value 0.134 | locus YCL029C, strain bik1, stronger effect = lower value 0.884 | locus YCL061C, strain MRC1, stronger effect = lower value 0.821 | locus YCL069W, strain vba3, stronger effect = lower value 0.788 | locus YCR088W, strain abp1, stronger effect = lower value 0.747 | locus YDL005C, strain med2, stronger effect = lower value 0.882 | locus YDL035C, strain GPR1, stronger effect = lower value 0.843 | locus YDL074C, strain BRE1, stronger effect = lower value 0.613 | locus YDL101C, strain DUN1, stronger effect = lower value 0.654 | locus YDL134C, strain PPH21, stronger effect = lower value 0.81 | locus YDL185W, strain tfp1, stronger effect = lower value 0.782 | locus YDL192W, strain arf1, stronger effect = lower value 0.838 | locus YDR001C, strain nth1, stronger effect = lower value 0.882 | locus YDR069C, strain doa4, stronger effect = lower value 0.767 | locus YDR101C, strain arx1, stronger effect = lower value 0.897 | locus YDR137W, strain rgp1, stronger effect = lower value 0.74 | locus YDR159W, strain sac3, stronger effect = lower value 0.821 | locus YDR162C, strain NBP2, stronger effect = lower value 0.688 | locus YDR195W, strain ref2 0.538 | locus YDR297W, strain sur2, stronger effect = lower value 0.884 | locus YDR318W, strain mcm21, stronger effect = lower value 0.796 | locus YDR334W, strain swr1, stronger effect = lower value 0.786 | locus YDR335W, strain msn5, stronger effect = lower value 0.841 | locus YDR388W, stronger effect = lower value 0.793 | locus YDR392W, strain spt3, stronger effect = lower value 0.284 | locus YDR502C, strain sam2, stronger effect = lower value 0.803 | locus YEL003W, strain gim4, stronger effect = lower value 0.834 | locus YEL037C, strain rad23, stronger effect = lower value 0.851 | locus YEL061C, strain CIN8 (second series), stronger effect = lower value 0.848 | locus YER015W, strain faa2, stronger effect = lower value 0.784 | locus YER016W, strain bim1, stronger effect = lower value 0.754 | locus YER155C, strain BEM2, stronger effect = lower value 0.837 | locus YER167W, strain BCK2, stronger effect = lower value 0.82 | locus YFR010W, strain ubp6, stronger effect = lower value 0.617 | locus YGL078C, strain dbp3, stronger effect = lower value 0.883 | locus YGL086W, strain mad1, stronger effect = lower value 0.847 | locus YGL173C, strain kem1, stronger effect = lower value 0.882 | locus YGL227W, strain vid30, stronger effect = lower value 0.894 | locus YGL240W, strain doc1, stronger effect = lower value 0.565 | locus YGL248W, strain PDE1, stronger effect = lower value 0.879 | locus YGL253W, strain hxk2, stronger effect = lower value 0.885 | locus YGR135W, strain pre9, stronger effect = lower value 0.878 | locus YGR229C, strain SMI1, stronger effect = lower value 0.384 | locus YGR252W, strain gcn5, stronger effect = lower value 0.655 | locus YHR079C, strain IRE1 (second series), stronger effect = lower value 0.801 | locus YHR079C, strain IRE1, stronger effect = lower value 0.791 | locus YHR129C, strain ARP1, stronger effect = lower value 0.801 | locus YHR142W, strain chs7, stronger effect = lower value 0.772 | locus YHR200W, strain rpn10, stronger effect = lower value 0.711 | locus YIL073C, strain SPO22, stronger effect = lower value 0.598 | locus YIL125W, strain kgd1, stronger effect = lower value 0.774 | locus YIR030C, strain dcg1, stronger effect = lower value 0.826 | locus YJL092W, strain hpr5, stronger effect = lower value 0.22 | locus YJL095W, strain BCK1 (second series), stronger effect = lower value 0.855 | locus YJL095W, strain BCK1, stronger effect = lower value 0.751 and 0.84 | locus YJL115W, strain asf1, stronger effect = lower value 0.132 | locus YJL129C, strain trk1, stronger effect = lower value 0.537 | locus YJL154C, strain vps35, stronger effect = lower value 0.811 | locus YJL164C, strain tpk1, stronger effect = lower value 0.634 | locus YJL166W, strain qcr8, stronger effect = lower value 0.748 | locus YJL187C, strain SWE1 (second series), stronger effect = lower value 0.848 | locus YJL187C, strain SWE1, stronger effect = lower value 0.876 | locus YJR043C, strain POL32, stronger effect = lower value 0.561
inactive: locus YBR021W, strain FUR4, stronger effect = lower value 0.889 | locus YBR171W, strain sec66, stronger effect = lower value 0.949 | locus YBR229C, strain ROT2, stronger effect = lower value 0.982 | locus YBR279W, strain paf1, stronger effect = lower value 0.98 | locus YDL040C, strain nat1, stronger effect = lower value 0.952 | locus YDR150W, strain NUM1, stronger effect = lower value 0.998 | locus YEL061C, strain CIN8, stronger effect = lower value 0.947 | locus YER110C, stronger effect = lower value 0.944 | locus YER111C, strain swi4, stronger effect = lower value 0.97 | locus YER155C, strain BEM2 (second series), stronger effect = lower value 0.887 | locus YGL167C, strain pmr1, stronger effect = lower value 0.95 | locus YHR013C, strain ard1, stronger effect = lower value 0.868 | locus YHR027C, strain rpn1, stronger effect = lower value 0.933 | locus YHR094C, strain hxt1, stronger effect = lower value 0.941 | locus YIL066C, strain RNR3, stronger effect = lower value 0.921 | locus YJL134W, strain LCB3, stronger effect = lower value 0.997 | locus YJL168C, strain set2, stronger effect = lower value 0.961
